Measured values reported in PubChem BioAssay AID686970 (National Center for Advancing Translational Sciences (NCATS), 2013).
The whole screen tested about 360,000 compounds, of which about 6,000 (1.7%) were called active. Another 8% or so got no clear call; they are omitted. This is one part of a sample in which actives are shown more often than they occur. Values without a mark were called inactive. Calls come from the whole dose curve; as a rule, active = well fitted cell-killing curve with a large enough effect; inconclusive = small, poorly fitted or top-dose-only effect, or effect the other way; inactive = flat fitted curve, though single readings scatter.

Assay: qHTS for induction of synthetic lethality in tumor cells producing 2HG: qHTS for the HT-1080-NT fibrosarcoma cell line;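 note: NT is the 2HG producing partner of a matched IDH1 knockdown line; nearly all actives have a fitted effect of over 55% in size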;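 for activity, negative = less viability: 0% = DMSO-treated cells and -100% = media-only wells without cells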
Conditions: HT-1080-NT fibrosarcoma viability, CellTiter-Glo ATP luminescence, 48 h; series mostly up to 46.1 µM; activity, negative = less viability: at the top concentration
In short: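 A 48-hour cytotoxicity screen used HT-1080-NT cells plated 2 hours before compound delivery. ATP-based CellTiter-Glo luminescence measured viability, normalized to DMSO and no-cell controls.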
Potency is the fitted concentration of half-maximal effect.

Structure (SMILES) | activity, negative = less viability [%] | Potency
O=C(Nc1ccc(N2C(=O)c3cccc4cccc(c34)C2=O)cc1)c1ccc(N2CCCCC2)c([N+](=O)[O-])c1 | 4.35 | 
COC(=O)C[C@H]1C[C@@H]2c3cc(N(C)C)ccc3O[C@@H]2[C@H](CO)O1 | -0.17 | 
Cc1ccc(S(=O)(=O)NN=C2CC(C)(C)CC(=O)C2(C)C)cc1 | 6.95 | 
COc1ccc(CNC(=O)CCN2C(=O)c3ccccc3C2=O)cc1 | 14.4 | 
Cc1ccc(F)c(S(=O)(=O)NC(=O)C2(C)CCN2C(=O)CCc2cccs2)c1 (stereo not drawn) | 18.9 | 
CC(=O)Nc1cc(-c2cccc(CO)c2)cn2c(-c3cccc(C(F)(F)F)c3)cnc12 | 11.9 | 
CCCCCCN1CCN(C2CN(Cc3cn(Cc4ccc(F)cc4)nn3)S(=O)(=O)C2)CC1 (stereo not drawn) | 0.0762 | 
Cc1cccc(-n2ncc(Cl)c(Cl)c2=O)c1 |  | 5.8 µM (active)
CCOC(=O)C1=CC[C@@H](c2ccccc2)N(S(=O)(=O)c2ccc(C)cc2)[C@H]1c1ccc(CC)cc1 | -3.93 | 
Cc1ccc(NS(=O)(=O)c2ccc(C(C)(C)C)cc2)cn1 | 1.12 | 
N#CCSc1ccccc1NC(=O)CN1C(=O)NC(CCc2ccccc2)C1=O (stereo not drawn) | -11.4 | 
O=C(NN=Cc1ccc2c(c1)CCC2)c1ccccc1O | 0.557 | 
CN(C)c1ccc(Nc2c3c4c(cccc4n(C)c2=O)C(=O)c2ccccc2-3)cc1 |  | 5.8 µM (active)
CCCc1ccc(S(=O)(=O)N2CCN(C(=O)c3cc(C)on3)CC2)cc1 | 1.01 | 
COc1ccc2nc(/N=C(\N)NC(=O)Nc3ccccc3)nc(C)c2c1 | -18.5 | 
CCOC(=O)c1[nH]ncc1CN1CCCC(C(=O)c2ccc(OC)cc2C)C1 (stereo not drawn) | 2.6 | 
O=C(Cn1c(NCCO)nc2ccccc21)c1ccc(Cl)cc1Cl |  | 20.6 µM (active)
CC(=O)c1cccc(-c2cnc3c(NC=O)cc(-c4ccccc4Oc4ccccc4)cn23)c1 | -41.4 | 
OC[C@@H]1CN(Cc2ccc3c(c2)OCO3)C[C@H](n2cnc3c(NCc4ccco4)ncnc32)O1 | 8.23 | 
Nc1nc2c(Br)ccc(Br)c2cc1C(=O)NCCc1ccccc1 | 0.0286 | 
Cc1cc(Br)cn2c(Cc3ccccc3C(F)(F)F)c(-c3ccc(Cl)cc3)nc12 | -3.92 | 
COc1ccc(Oc2c(Cl)cnn(-c3ccccc3)c2=O)cc1 |  | 18.4 µM (active)
O=C(CSc1nc(Nc2ccccc2)nc(N2CCOCC2)n1)Nc1cc(Cl)ccc1O |  | 16.4 µM (active)
COCCCn1cc(CN2CC(N(C)C)CS2(=O)=O)nn1 (stereo not drawn) | 23.5 | 

Structure (SMILES) | activity, negative = less viability [%] | Potency
COc1ccc(C)cc1-n1nnnc1SCc1nc2ccccc2c(=O)[nH]1 |  | 14.6 µM (active)
O=C(c1ccc(N2CCCC2=O)cc1)N1CCN(c2ccc(C(F)(F)F)cc2[N+](=O)[O-])CC1 | -4.69 | 
COc1ccccc1CNC(=O)c1cc(=O)c2ccccc2o1 | -4.66 | 
COc1ccc(C(=O)NC2CC(C)(C)NC(C)(C)C2)cc1OC | 17 | 
CCCCc1c(-c2ccc(Br)cc2)ncn1CCc1ccccc1OC |  | 9.2 µM (active)
O=C(NN=Cc1ccccc1)c1ccccc1 | 25.1 | 
COc1ccc(C(=O)C2CCCN(Cc3cccn3-c3ccccn3)C2)c(C)c1 (stereo not drawn) |  | 8.2 µM (active)
COc1cccc(C(O)c2nc3ccccc3n2C)c1 (stereo not drawn) | -2.98 | 
CC(=O)c1ccc(OCC(=O)N(C)C2CCS(=O)(=O)C2)cc1 (stereo not drawn) | 14.7 | 
CCC(C)Sc1nc2c(c(=O)[nH]c(=O)n2C)n1CC(O)COc1cccc2ccccc12 (stereo not drawn) | -3.75 | 
N#Cc1c(NC(=O)C2CCCO2)sc2c1CCCCC2 (stereo not drawn) | -5.07 | 
COC(=O)[C@@]1(Sc2ccc(C)cc2)CC(=O)N(c2cccc(SC)c2)[C@@H]1c1ccccc1 | -37.1 | 
COc1ccc(NC(=O)C2Cc3c(-c4ccc5c(c4)OCO5)ccnc3O2)cn1 (stereo not drawn) |  | 5.8 µM (active)
CCOC(=O)C1=CC[C@@H](c2ccccc2)N(S(=O)(=O)c2ccc(C)cc2)[C@H]1c1cccc(OC)c1 | 5.72 | 
COc1ccc(NS(=O)(=O)c2ccc(C(=O)Nc3c(C)n(C)n(-c4ccccc4)c3=O)cc2)cc1 | -12 | 
Clc1ccc2nc(-c3ccccc3)nc(C(Cl)Cl)c2c1 |  | 4.61 µM (active)
CCC(C)C(CO)NC(=O)/C=C/[C@H]1O[C@@H](n2cnc3c(NC(=O)c4ccccc4)ncnc32)[C@H](O)[C@@H]1O (stereo partly drawn) | 3.67 | 
Cc1cccc(C)c1NC(=O)CNC(=O)c1ccc(N2CCOCC2)c([N+](=O)[O-])c1 | -0.0226 | 
CCN1CCN(CC(=O)Nc2sc3c(c2C#N)CCC3)CC1 | 11.3 | 
COC(=O)c1sc(-c2ccc(C(C)(C)C)cc2)cc1NC(=O)/C=C/C(=O)O |  | 11.6 µM (active)
COCCCNC(=O)c1ccc(-c2c(C)noc2C)c2ccoc12 | 4.24 | 
COc1ccc(/C=N/Nc2ccccc2C(=O)O)cc1 | -4.06 | 
CN(C)S(=O)(=O)Oc1ccccc1C(=O)Nc1ccccc1Cl | 0.81 | 
CNS(=O)(=O)c1ccc2c(c1)[nH]c(=S)n2C | 1.17 | 
